The supplement of paper PMC8285479
Several values for one entry are separate records, joined by “and”; a condition that tells them apart may be missing. Equal entries are not always repeated. Structures can show the parent of a compound that is named as a salt. ± gives the standard deviation of the averaged measurements. In all, about 1,900 compounds were measured (“normalised cell viability (NPI; 0 = phenylarsine oxide control, 1 = DMSO control)”: median about 1, lowest 2% from about 0.039 on). For the sample, the lowest values were picked, then their nearest neighbours and some compounds at random.

Test system: NCI-H1944
Assay: normalised cell viability (NPI; 0 = phenylarsine oxide control, 1 = DMSO control) (fraction of DMSO control); NCI-H1944 is a non-small cell lung cancer line; higher = more viable cells (less compound toxicity)
Details: 6 days
[1] = glucocorticoid arm: hydrocortisone 2.75 uM co-treatment, compound 1 µM
[2] = glucocorticoid arm: hydrocortisone 2.75 uM co-treatment, compound 5 µM
[3] = glucocorticoid arm: hydrocortisone 2.75 uM pre-treated 2 days and continued, compound 1 µM
[4] = glucocorticoid arm: hydrocortisone 2.75 uM pre-treated 2 days and continued, compound 5 µM
[5] = glucocorticoid arm: vehicle, compound 1 µM
[6] = glucocorticoid arm: vehicle, compound 5 µM
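Also: CTB read-out in 384-well plates, triplicate wells, NPI normalised per plate against 1 µM phenylarsine oxide (0) and 0.1% DMSO (1) controls.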

Structure (SMILES): c1cncc(CN2CCC(n3ncc4c(N5CCOCC5)nc(-c5ccc6[nH]ccc6c5)nc43)CC2)c1
- normalised cell viability [1]: 0.773 ± 0.022
- normalised cell viability [2]: 0.532 ± 0.036
- normalised cell viability [3]: 0.743 ± 0.027
- normalised cell viability [4]: 0.615 ± 0.036
- normalised cell viability [5]: 0.542 ± 0.035
- normalised cell viability [6]: 0.24 ± 0.0038

Structure (SMILES): Cc1nc(Nc2n[nH]c3c2CN(C(=O)N[C@H](CN(C)C)c2ccccc2)C3(C)C)c2sccc2n1
- normalised cell viability [1]: 0.832 ± 0.033
- normalised cell viability [2]: 0.29 ± 0.072
- normalised cell viability [3]: 1.05 ± 0.015
- normalised cell viability [4]: 0.763 ± 0.02
- normalised cell viability [5]: 0.12 ± 0.011
- normalised cell viability [6]: 0.0302 ± 0.0031

Structure (SMILES): CC(C)CC(=O)Nc1n[nH]c2c1CN(C(=O)C1CCN(C)CC1)C2(C)C
- normalised cell viability [1]: 0.8357 ± 0.0074
- normalised cell viability [2]: 0.369 ± 0.0055
- normalised cell viability [3]: 0.968 ± 0.0056
- normalised cell viability [4]: 0.962 ± 0.036
- normalised cell viability [5]: 0.365 ± 0.023
- normalised cell viability [6]: 0.0459 ± 0.004

Structure (SMILES): N=C1Sc2ccccc2C2=NCCCN12
- normalised cell viability [1]: 1.017 ± 0.0058
- normalised cell viability [2]: 1.01 ± 0.031
- normalised cell viability [3]: 1.02 ± 0.011
- normalised cell viability [4]: 0.86 ± 0.28
- normalised cell viability [5]: 1.002 ± 0.0068
- normalised cell viability [6]: 1.02 ± 0.015

Structure (SMILES): Cc1nc(N=Nc2ccc(C(=O)O)cc2)c(COP(=O)(O)O)c(C=O)c1O
- normalised cell viability [1]: 0.999 ± 0.0017
- normalised cell viability [2]: 0.998 ± 0.02
- normalised cell viability [3]: 1.01 ± 0.01
- normalised cell viability [4]: 1.005 ± 0.0087
- normalised cell viability [5]: 0.9937 ± 0.0085
- normalised cell viability [6]: 1 ± 0.016

Structure (SMILES): CN(C)CCCCSC(=N)N
- normalised cell viability [1]: 1.001 ± 0.0081
- normalised cell viability [2]: 1.01 ± 0.011
- normalised cell viability [3]: 1.02 ± 0.026
- normalised cell viability [4]: 1.02 ± 0.011
- normalised cell viability [5]: 0.9953 ± 0.0064
- normalised cell viability [6]: 0.9883 ± 0.005

Structure (SMILES): O=C(CCCCCCNC(=O)c1cnc(N(c2ccccc2)c2ccccc2)nc1)NO [Rocilinostat (ACY-1215)]
- normalised cell viability [1]: 0.9393 ± 0.0064
- normalised cell viability [2]: 0.966 ± 0.011
- normalised cell viability [3]: 0.944 ± 0.015
- normalised cell viability [4]: 0.945 ± 0.018
- normalised cell viability [5]: 0.9923 ± 0.0021
- normalised cell viability [6]: 0.918 ± 0.0096

Structure (SMILES): O=C(CCCCCCNC(=O)c1cnc(N(c2ccccc2)c2ccccc2)nc1)NO
- normalised cell viability [1]: 0.9803 ± 0.0098
- normalised cell viability [2]: 0.922 ± 0.018
- normalised cell viability [3]: 0.996 ± 0.021
- normalised cell viability [4]: 0.9343 ± 0.0021
- normalised cell viability [5]: 1.01 ± 0.01
- normalised cell viability [6]: 0.9873 ± 0.0071

Structure (SMILES): O=C(CCCCCCC(=O)NO)NO [Suberoyl bis-hydroxamic acid]
- normalised cell viability [1]: 0.958 ± 0.024
- normalised cell viability [2]: 0.833 ± 0.053
- normalised cell viability [3]: 0.968 ± 0.021
- normalised cell viability [4]: 0.868 ± 0.04
- normalised cell viability [5]: 1.005 ± 0.0057
- normalised cell viability [6]: 0.9962 ± 0.0093

Structure (SMILES): NC(=S)c1ccc[n+]([C@@H]2O[C@@H](COP(=O)([O-])OP(=O)(O)OC[C@H]3O[C@@H](n4cnc5c(N)ncnc54)C(OP(=O)(O)O)[C@H]3O)C(O)C2O)c1 (some centres not stated) [Thio-NADP sodium]
- normalised cell viability [1]: 1.013 ± 0.0058
- normalised cell viability [2]: 1.01 ± 0.026
- normalised cell viability [3]: 1.03 ± 0.021
- normalised cell viability [4]: 0.998 ± 0.013
- normalised cell viability [5]: 1.013 ± 0.0058
- normalised cell viability [6]: 1.013 ± 0.0058

Structure (SMILES): CC(C)c1cc(-c2ccc(F)c3ccccc23)nc(N)n1
- normalised cell viability [1]: 0.9813 ± 0.0081
- normalised cell viability [2]: 0.9787 ± 0.005
- normalised cell viability [3]: 0.991 ± 0.018
- normalised cell viability [4]: 0.993 ± 0.013
- normalised cell viability [5]: 0.984 ± 0.025
- normalised cell viability [6]: 1.001 ± 0.0079

Structure (SMILES): Cc1cc(Nc2ccc(NC(=O)c3ccc(Nc4ccnc5ccccc45)cc3)cc2)nc(N)n1
- normalised cell viability [1]: 0.99 ± 0.017
- normalised cell viability [2]: -0.000696 ± 0.0048
- normalised cell viability [3]: 0.9783 ± 0.0035
- normalised cell viability [4]: 0.492 ± 0.5
- normalised cell viability [5]: 1.006 ± 0.0075
- normalised cell viability [6]: 0.000819 ± 0.0006

Structure (SMILES): CNCc1ccc(C)c(NC(=O)c2ccc(Nc3nc(-c4ccccc4)c4ccccc4n3)cc2)c1
- normalised cell viability [1]: 0.965 ± 0.017
- normalised cell viability [2]: 0.939 ± 0.017
- normalised cell viability [3]: 0.9953 ± 0.0021
- normalised cell viability [4]: 0.959 ± 0.015
- normalised cell viability [5]: 0.991 ± 0.0027
- normalised cell viability [6]: 0.988 ± 0.011

Structure (SMILES): COc1ccc(Cl)cc1NC(=O)Nc1cc(C)nc2ccccc12
- normalised cell viability [1]: 1.01 and 1.02
- normalised cell viability [5]: 1 and 1.01

Structure (SMILES): O=C(O)C=C1CCCc2ccccc2C1O (configuration not stated)
- normalised cell viability [1]: 0.987 ± 0.012
- normalised cell viability [2]: 0.948 ± 0.026
- normalised cell viability [3]: 0.987 ± 0.02
- normalised cell viability [4]: 0.994 ± 0.044
- normalised cell viability [5]: 0.983 ± 0.0069
- normalised cell viability [6]: 0.987 ± 0.01

Structure (SMILES): Cc1cc(Cn2cnc3c2C[C@@H](C(=O)O)N(C(=O)C(c2ccccc2)c2ccccc2)C3)ccc1N
- normalised cell viability [1]: 1.03 ± 0.01
- normalised cell viability [2]: 1.01 ± 0.022
- normalised cell viability [3]: 1.023 ± 0.0058
- normalised cell viability [4]: 1.01 ± 0.014
- normalised cell viability [5]: 1.027 ± 0.0058
- normalised cell viability [6]: 1.02

Structure (SMILES): COc1cc2c(cc1C(F)(F)F)N(C(=O)Nc1cc(F)cc(-c3cccnc3)c1)CC2
- normalised cell viability [1]: 0.994 ± 0.017
- normalised cell viability [2]: 0.0391 ± 0.01
- normalised cell viability [3]: 1.02 ± 0.01
- normalised cell viability [4]: 0.903 ± 0.021
- normalised cell viability [5]: 0.974 ± 0.028
- normalised cell viability [6]: 0.00107 ± 0.00012

Structure (SMILES): Cn1ccc2cc3c(cc21)CCN3C(=O)Nc1cccnc1
- normalised cell viability [1]: 1.02 ± 0.011
- normalised cell viability [2]: 1.01 ± 0.018
- normalised cell viability [3]: 1.05 ± 0.021
- normalised cell viability [4]: 1.02 ± 0.017
- normalised cell viability [5]: 1.03 ± 0.011
- normalised cell viability [6]: 1.01 ± 0.01

Structure (SMILES): Cc1cc2c(cc1Cl)N(C(=O)Nc1cccc3ncccc13)CC2
- normalised cell viability [1]: 0.985 ± 0.011
- normalised cell viability [2]: 0.965 ± 0.015
- normalised cell viability [3]: 1 ± 0.016
- normalised cell viability [4]: 1.03 ± 0.084
- normalised cell viability [5]: 0.9793 ± 0.0086
- normalised cell viability [6]: 0.992 ± 0.007

Structure (SMILES): COc1ccc2cc(-c3nc(-c4ccc([S+](C)[O-])cc4)[nH]c3-c3ccncc3)ccc2c1 (configuration not stated) [Tie2 kinase inhibitor]
- normalised cell viability [1]: 1 ± 0.016
- normalised cell viability [2]: 1.002 ± 0.0072
- normalised cell viability [3]: 0.992 ± 0.0087
- normalised cell viability [4]: 1 ± 0.018
- normalised cell viability [5]: 0.997 ± 0.0017
- normalised cell viability [6]: 0.9943 ± 0.0098

Structure (SMILES): Cn1cc(C(=O)OCC2CCN(CCNS(C)(=O)=O)CC2)c2ccccc21
- normalised cell viability [1]: 1.01 ± 0.01
- normalised cell viability [2]: 0.997 ± 0.014
- normalised cell viability [3]: 1.02 ± 0.011
- normalised cell viability [4]: 1.03 ± 0.014
- normalised cell viability [5]: 1.017 ± 0.0058
- normalised cell viability [6]: 1.023 ± 0.0058

Structure (SMILES): CN1CCc2c(c3ccccc3n2Cc2ccc(C(=O)NO)cc2)C1 [Tubastatin A HCl]
- normalised cell viability [1]: 0.9623 ± 0.0086
- normalised cell viability [2]: 0.859 ± 0.016
- normalised cell viability [3]: 0.967 ± 0.0035
- normalised cell viability [4]: 0.913 ± 0.025
- normalised cell viability [5]: 0.999 ± 0.01
- normalised cell viability [6]: 0.9903 ± 0.0042

Structure (SMILES): CN1CCc2c(c3ccccc3n2Cc2ccc(C(=O)NO)cc2)C1 [Tubastatin A]
- normalised cell viability [1]: 0.984 ± 0.013
- normalised cell viability [2]: 0.983 ± 0.026
- normalised cell viability [3]: 0.983 ± 0.023
- normalised cell viability [4]: 1.01 ± 0.023
- normalised cell viability [5]: 0.991 ± 0.011
- normalised cell viability [6]: 0.9927 ± 0.0063

Structure (SMILES): NS(=O)(=O)c1cc(C(=O)O)c(NCc2ccco2)cc1Cl [Furosemide]
- normalised cell viability [1]: 1.002 ± 0.0076
- normalised cell viability [2]: 0.9983 ± 0.0029
- normalised cell viability [3]: 0.999 ± 0.011
- normalised cell viability [4]: 0.995 ± 0.015
- normalised cell viability [5]: 0.984 ± 0.002
- normalised cell viability [6]: 0.9897 ± 0.0047

Structure (SMILES): OCC1OC(n2cnc3c(NCCc4ccccc4)ncnc32)C(O)C1O (configuration not stated) [N6-2-Phenylethyladenosine]
- normalised cell viability [1]: 1.006 ± 0.0069
- normalised cell viability [2]: 0.9327 ± 0.0083
- normalised cell viability [3]: 0.852 ± 0.27
- normalised cell viability [4]: 1 ± 0.017
- normalised cell viability [5]: 0.993 ± 0.0062
- normalised cell viability [6]: 1 ± 0.017

Structure (SMILES): N=C(N)NCCCCNC(=N)N [Arcaine sulfate]
- normalised cell viability [1]: 0.987 ± 0.012
- normalised cell viability [2]: 0.994 ± 0.033
- normalised cell viability [3]: 0.993 ± 0.0066
- normalised cell viability [4]: 1.01 ± 0.038
- normalised cell viability [5]: 0.987 ± 0.013
- normalised cell viability [6]: 0.9957 ± 0.0045
